# Measurements from the supplement of paper PMC11732987, “Enantioselective OTUD7B fragment discovery through chemoproteomics screening and high-throughput optimisation” (Communications Chemistry, 2025).
# A number with no mark means an inactive call.
# Tests used:
# Assay in all cases: log2 ratio of Biotin-Ahx-Ub-VS probe labelling (fragment/DMSO); higher = less target engagement (more negative = stronger competition), active = hit call of the paper (q ≤ 0.05, log2 ratio ≤ -1)
# Settings in all cases: compound concentration: 200 uM; treatment time: 3 h
# USP34 = USP34 (UniProt Q70CQ2)
# Procedure, shortened: (§1)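 Each value is an average log2 ratio of fragment to vehicle, tested by unpaired t-test. The underlying Spectronaut label-free quantities were global-median-normalised, and only proteins with ≥2 unique peptides were included. Triplicate HEK293T lysate samples (495 µg) were exposed to fragment at 200 µM or vehicle for 3 h, then to Biotin-Ahx-Ub-VS at 0.5 µM final for 1 h, before NeutrAvidin enrichment of labelled DUBs, LysC and trypsin digestion, and diaPASEF LC-MS/MS.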
# USP36 = target: T1, USP36 (UniProt Q9P275)
# T1 sequence (whole entry): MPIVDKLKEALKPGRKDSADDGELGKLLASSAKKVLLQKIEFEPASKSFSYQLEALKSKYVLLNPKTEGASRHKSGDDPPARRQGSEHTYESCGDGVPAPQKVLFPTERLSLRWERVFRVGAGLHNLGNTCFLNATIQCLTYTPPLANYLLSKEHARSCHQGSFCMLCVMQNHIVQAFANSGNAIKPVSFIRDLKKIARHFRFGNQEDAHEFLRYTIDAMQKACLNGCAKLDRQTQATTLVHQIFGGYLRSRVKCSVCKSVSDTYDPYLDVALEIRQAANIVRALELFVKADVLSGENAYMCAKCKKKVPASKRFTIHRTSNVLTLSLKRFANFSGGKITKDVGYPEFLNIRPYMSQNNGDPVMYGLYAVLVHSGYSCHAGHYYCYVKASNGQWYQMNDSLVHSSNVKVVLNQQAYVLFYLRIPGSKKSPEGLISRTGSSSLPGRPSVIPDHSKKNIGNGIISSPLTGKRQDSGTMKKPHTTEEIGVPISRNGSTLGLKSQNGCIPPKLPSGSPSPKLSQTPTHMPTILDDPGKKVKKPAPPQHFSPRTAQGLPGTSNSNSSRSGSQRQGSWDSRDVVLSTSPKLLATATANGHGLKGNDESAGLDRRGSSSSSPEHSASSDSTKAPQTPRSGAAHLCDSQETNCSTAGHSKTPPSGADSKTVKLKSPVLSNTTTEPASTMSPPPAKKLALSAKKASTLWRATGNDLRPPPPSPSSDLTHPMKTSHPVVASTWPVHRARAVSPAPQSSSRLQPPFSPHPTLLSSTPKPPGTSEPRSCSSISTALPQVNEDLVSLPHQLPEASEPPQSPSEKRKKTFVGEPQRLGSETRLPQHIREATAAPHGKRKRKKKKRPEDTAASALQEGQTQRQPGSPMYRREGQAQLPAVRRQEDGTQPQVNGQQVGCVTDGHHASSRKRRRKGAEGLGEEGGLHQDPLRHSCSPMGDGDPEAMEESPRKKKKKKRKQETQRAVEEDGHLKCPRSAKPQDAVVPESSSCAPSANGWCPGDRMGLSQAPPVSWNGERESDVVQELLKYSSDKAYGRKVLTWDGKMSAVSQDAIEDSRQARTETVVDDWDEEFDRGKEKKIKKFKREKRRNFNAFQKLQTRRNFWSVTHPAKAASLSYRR
# Procedure, shortened: as §1
# USP38 = target: T2, USP38 (UniProt Q8NB14)
# T2 sequence (whole entry): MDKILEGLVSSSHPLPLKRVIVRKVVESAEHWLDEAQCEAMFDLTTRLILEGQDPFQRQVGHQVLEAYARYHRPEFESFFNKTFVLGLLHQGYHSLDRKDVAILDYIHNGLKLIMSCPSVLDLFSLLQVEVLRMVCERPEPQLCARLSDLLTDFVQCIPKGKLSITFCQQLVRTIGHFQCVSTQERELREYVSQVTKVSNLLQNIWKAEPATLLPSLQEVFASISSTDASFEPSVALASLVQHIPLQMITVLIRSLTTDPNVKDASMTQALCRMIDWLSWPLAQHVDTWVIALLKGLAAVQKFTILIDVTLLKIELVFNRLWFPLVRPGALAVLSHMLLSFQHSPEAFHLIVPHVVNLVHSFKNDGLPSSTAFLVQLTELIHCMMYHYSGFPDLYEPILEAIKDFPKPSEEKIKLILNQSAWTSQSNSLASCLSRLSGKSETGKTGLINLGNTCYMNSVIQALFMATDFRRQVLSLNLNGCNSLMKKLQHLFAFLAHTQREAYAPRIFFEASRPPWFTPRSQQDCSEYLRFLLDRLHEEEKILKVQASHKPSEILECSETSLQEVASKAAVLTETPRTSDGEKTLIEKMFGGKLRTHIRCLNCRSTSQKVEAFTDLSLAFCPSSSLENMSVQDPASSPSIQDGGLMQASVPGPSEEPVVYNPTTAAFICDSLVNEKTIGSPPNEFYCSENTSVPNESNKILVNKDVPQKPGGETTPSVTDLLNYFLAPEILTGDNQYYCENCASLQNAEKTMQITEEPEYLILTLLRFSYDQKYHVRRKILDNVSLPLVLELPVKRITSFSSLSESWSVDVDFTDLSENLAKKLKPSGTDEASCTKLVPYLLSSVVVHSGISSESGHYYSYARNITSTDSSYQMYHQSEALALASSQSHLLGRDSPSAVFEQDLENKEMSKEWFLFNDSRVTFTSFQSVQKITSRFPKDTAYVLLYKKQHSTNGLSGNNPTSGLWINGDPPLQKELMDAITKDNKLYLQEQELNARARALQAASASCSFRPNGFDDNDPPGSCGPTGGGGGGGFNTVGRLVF
# Procedure, shortened: as §1
# USP39 = target: T3, USP39 (UniProt Q53GS9)
# T3 sequence (whole entry): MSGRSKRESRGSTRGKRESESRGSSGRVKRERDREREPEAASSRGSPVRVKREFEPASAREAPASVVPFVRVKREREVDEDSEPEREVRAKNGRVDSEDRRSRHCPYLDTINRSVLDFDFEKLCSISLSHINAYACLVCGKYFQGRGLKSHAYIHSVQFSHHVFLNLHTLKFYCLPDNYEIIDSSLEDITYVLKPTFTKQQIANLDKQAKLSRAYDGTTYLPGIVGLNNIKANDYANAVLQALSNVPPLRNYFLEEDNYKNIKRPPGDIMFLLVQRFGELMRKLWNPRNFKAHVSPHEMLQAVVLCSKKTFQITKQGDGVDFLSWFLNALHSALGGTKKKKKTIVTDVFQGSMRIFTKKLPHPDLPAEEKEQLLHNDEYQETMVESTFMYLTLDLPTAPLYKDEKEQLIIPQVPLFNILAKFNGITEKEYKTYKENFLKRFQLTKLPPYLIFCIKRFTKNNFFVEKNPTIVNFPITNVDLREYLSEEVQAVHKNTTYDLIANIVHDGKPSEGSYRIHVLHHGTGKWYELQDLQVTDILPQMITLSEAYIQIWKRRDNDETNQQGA
# Procedure, shortened: as §1
# USP4 = target: T4, USP4 (UniProt Q13107)
# T4 sequence (whole entry): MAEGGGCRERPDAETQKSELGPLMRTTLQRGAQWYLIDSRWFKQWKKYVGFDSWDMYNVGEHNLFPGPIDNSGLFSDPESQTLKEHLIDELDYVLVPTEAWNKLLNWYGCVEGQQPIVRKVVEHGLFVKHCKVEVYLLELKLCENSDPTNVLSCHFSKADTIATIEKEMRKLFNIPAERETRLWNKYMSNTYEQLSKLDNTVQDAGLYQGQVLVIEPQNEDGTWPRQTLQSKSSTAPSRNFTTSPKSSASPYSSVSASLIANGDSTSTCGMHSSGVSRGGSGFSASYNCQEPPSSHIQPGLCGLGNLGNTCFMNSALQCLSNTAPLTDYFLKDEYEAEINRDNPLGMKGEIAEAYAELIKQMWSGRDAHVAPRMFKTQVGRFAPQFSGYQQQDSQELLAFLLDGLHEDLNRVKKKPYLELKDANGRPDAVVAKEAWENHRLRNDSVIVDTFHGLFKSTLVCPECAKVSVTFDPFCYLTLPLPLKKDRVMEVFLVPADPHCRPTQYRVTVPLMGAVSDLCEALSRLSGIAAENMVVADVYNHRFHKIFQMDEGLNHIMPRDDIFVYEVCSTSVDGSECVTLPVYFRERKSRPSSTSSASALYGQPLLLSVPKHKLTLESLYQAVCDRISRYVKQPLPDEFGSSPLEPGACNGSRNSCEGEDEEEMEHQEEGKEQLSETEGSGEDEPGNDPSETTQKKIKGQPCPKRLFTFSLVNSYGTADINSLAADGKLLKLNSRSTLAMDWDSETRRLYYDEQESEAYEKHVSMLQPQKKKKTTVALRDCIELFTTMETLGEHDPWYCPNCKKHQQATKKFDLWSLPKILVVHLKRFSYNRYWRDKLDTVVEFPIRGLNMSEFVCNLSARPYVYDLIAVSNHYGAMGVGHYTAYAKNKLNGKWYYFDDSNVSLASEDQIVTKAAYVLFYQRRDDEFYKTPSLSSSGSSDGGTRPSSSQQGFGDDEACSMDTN
# Procedure, shortened: as §1
# Sequence of USP34 (Q70CQ2 whole entry, the tested form may be a part): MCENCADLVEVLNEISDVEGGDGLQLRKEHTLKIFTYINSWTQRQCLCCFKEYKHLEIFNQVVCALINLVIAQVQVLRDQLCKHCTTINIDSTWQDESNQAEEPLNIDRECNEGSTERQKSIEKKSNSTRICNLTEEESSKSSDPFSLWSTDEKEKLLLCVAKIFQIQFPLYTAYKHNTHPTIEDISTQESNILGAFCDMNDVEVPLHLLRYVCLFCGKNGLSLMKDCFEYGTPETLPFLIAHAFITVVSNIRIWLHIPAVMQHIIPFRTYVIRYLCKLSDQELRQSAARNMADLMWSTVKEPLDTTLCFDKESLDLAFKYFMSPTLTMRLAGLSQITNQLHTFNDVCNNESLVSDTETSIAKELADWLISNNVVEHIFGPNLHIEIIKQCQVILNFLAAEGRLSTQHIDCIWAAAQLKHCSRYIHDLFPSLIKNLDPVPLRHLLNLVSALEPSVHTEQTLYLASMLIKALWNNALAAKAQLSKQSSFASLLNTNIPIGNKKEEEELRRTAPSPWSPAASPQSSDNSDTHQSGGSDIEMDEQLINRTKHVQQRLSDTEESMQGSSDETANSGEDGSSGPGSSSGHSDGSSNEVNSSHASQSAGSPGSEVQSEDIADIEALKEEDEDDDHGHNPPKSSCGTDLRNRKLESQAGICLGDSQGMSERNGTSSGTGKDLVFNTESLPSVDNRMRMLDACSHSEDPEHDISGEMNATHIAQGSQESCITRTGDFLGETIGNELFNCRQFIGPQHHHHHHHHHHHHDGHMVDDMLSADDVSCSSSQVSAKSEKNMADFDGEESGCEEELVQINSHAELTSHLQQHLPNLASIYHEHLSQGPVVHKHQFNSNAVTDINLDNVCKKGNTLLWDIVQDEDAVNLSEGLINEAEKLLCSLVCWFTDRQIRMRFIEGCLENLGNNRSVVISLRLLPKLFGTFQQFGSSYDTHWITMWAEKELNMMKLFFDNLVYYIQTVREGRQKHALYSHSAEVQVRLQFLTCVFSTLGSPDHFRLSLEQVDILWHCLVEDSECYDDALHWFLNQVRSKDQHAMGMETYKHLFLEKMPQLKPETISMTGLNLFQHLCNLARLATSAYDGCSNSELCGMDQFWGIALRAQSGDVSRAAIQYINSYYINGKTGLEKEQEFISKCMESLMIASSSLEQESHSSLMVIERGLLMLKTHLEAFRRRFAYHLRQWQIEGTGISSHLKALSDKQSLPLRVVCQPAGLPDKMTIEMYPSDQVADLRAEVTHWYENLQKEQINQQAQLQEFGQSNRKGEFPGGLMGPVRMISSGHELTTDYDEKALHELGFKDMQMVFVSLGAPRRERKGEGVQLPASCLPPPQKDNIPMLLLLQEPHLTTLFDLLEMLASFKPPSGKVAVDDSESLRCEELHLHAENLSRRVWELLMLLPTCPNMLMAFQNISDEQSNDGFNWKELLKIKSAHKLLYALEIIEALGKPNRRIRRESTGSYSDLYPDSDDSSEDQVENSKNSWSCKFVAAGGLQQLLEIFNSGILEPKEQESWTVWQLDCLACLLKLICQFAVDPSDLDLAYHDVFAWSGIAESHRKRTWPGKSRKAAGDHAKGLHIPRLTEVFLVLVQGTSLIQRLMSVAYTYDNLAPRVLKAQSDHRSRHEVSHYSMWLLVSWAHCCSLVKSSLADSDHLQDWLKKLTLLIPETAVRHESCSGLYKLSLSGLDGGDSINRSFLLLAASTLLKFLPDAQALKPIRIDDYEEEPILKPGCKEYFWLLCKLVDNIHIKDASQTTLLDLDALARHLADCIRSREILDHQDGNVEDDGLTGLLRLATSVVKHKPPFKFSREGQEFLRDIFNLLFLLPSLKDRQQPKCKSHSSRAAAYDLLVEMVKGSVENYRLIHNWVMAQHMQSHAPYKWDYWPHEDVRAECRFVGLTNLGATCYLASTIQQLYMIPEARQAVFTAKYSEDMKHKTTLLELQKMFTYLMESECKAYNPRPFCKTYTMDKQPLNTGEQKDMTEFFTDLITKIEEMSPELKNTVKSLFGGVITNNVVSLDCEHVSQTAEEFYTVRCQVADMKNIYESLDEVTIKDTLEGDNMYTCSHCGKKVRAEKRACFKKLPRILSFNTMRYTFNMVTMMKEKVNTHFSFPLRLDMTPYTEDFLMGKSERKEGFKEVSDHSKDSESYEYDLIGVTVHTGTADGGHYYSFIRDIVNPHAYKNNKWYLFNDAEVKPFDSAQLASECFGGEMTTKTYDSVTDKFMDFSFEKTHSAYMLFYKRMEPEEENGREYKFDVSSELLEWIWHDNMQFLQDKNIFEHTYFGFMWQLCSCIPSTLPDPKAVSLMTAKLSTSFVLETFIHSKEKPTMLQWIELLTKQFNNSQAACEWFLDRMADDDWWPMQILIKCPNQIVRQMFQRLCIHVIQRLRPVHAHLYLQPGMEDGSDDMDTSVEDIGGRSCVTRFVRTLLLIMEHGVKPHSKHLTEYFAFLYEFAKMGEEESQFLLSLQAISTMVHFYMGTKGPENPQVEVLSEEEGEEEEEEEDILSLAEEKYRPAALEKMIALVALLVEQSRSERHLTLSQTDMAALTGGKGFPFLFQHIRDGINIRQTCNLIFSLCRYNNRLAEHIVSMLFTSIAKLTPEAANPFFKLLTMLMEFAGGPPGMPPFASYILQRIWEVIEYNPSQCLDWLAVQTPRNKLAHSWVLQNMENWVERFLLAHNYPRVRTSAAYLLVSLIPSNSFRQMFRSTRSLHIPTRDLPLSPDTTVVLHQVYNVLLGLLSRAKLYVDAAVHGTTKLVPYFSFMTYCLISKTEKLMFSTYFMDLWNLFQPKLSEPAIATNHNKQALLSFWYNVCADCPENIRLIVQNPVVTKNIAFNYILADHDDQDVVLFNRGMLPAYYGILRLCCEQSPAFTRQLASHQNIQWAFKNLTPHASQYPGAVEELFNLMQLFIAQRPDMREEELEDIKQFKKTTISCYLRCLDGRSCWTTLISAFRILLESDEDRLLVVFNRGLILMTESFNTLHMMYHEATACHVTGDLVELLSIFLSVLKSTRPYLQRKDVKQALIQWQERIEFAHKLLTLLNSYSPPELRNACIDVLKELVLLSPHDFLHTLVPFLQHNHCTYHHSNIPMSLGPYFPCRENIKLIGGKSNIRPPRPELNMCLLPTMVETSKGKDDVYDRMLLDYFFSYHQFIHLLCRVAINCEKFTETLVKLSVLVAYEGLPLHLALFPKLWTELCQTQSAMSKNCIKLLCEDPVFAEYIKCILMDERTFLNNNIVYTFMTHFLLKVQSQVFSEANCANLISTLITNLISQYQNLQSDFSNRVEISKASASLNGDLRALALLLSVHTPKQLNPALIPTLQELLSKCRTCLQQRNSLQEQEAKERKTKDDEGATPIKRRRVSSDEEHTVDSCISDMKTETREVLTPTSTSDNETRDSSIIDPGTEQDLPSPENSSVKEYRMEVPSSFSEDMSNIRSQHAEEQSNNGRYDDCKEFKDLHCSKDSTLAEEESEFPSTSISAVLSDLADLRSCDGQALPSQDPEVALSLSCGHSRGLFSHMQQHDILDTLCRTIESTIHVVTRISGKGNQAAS
compound,measurement,setting,value
O=C(CCl)N1CCc2[nH]c3ccccc3c2C1,log2 ratio of Biotin-Ahx-Ub-VS probe labelling,USP34,-0.571
same,log2 ratio of Biotin-Ahx-Ub-VS probe labelling,USP36,0.0133
same,log2 ratio of Biotin-Ahx-Ub-VS probe labelling,USP38,-0.674
same,log2 ratio of Biotin-Ahx-Ub-VS probe labelling,USP39,5.6e-06
same,log2 ratio of Biotin-Ahx-Ub-VS probe labelling,USP4,-1.51 (active)
